Measurements reported in PubChem BioAssay AID1159580 (chemical genetic matrix, 2015).
“And” between values parts separate entries of the source, which are not always exact repeats. Equal entries are not always repeated. Among all 5,500 compounds or so, about 2,000 (36%) were called active. Roughly 18% stayed inconclusive and do not appear here. Rule as the data show it: active = normalized growth mostly below about 0.91 (no sharp cut-off); inconclusive = no clear call, values can overlap the other calls; inactive = mostly above about 0.92. The list shows a part of the results.

Assay: chemical genetic growth profiling, strain panel (AID 1159580);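 also: tested at 20 µM; growth read once vehicle control cultures reached saturation at 30 °C; 1 = growth at the plate median or of vehicle wells; lower values mean less growth of the strain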
Details: S. cerevisiae deletion strains, growth OD

Measured: normalized growth

Oc1cc(O)c2c(c1)O[C@H](c1ccc(O)c(O)c1)[C@H](O)C2
inactive: locus YAL021C, strain ccr4, hits give low values 1.02 | locus YAL026C, strain drs2, hits give low values 1.01 | locus YAL030W, strain snc1, hits give low values 1 | locus YBL061C, strain skt5, hits give low values 1.02 | locus YBR009C, strain hhf1, hits give low values 1.02 | locus YBR023C, strain chs3, hits give low values 1.01 | locus YBR171W, strain sec66, hits give low values 1.02 | locus YBR229C, strain ROT2, hits give low values 1 | locus YBR231C, strain swc5, hits give low values 1.02 | locus YBR279W, strain paf1, hits give low values 1.01 | locus YCL011C, strain gbp2, hits give low values 1.01 | locus YCL016C, strain dcc1, hits give low values 1 | locus YCL029C, strain bik1, hits give low values 0.976 | locus YCL061C, strain MRC1, hits give low values 1.01 | locus YCL069W, strain vba3, hits give low values 1.01 | locus YCR088W, strain abp1, hits give low values 1.01 | locus YDL005C, strain med2, hits give low values 1.01 | locus YDL035C, strain GPR1, hits give low values 1.03 | locus YDL040C, strain nat1, hits give low values 0.998 | locus YDL074C, strain BRE1, hits give low values 1 | locus YDL101C, strain DUN1, hits give low values 1 | locus YDL185W, strain tfp1, hits give low values 0.953 | locus YDL192W, strain arf1, hits give low values 0.992 | locus YDR001C, strain nth1, hits give low values 1 | locus YDR069C, strain doa4, hits give low values 1 | locus YDR101C, strain arx1, hits give low values 0.986 | locus YDR137W, strain rgp1, hits give low values 1.02 | locus YDR150W, strain NUM1, hits give low values 0.984 | locus YDR159W, strain sac3, hits give low values 1.06 | locus YDR162C, strain NBP2, hits give low values 1.03 | locus YDR195W, strain ref2 0.968 | locus YDR297W, strain sur2, hits give low values 1.01 | locus YDR318W, strain mcm21, hits give low values 0.995 | locus YDR334W, strain swr1, hits give low values 1.01 | locus YDR335W, strain msn5, hits give low values 0.994 | locus YDR388W, hits give low values 0.995 | locus YDR392W, strain spt3, hits give low values 1.01 | locus YDR502C, strain sam2, hits give low values 1.01 | locus YEL003W, strain gim4, hits give low values 1.01 | locus YEL037C, strain rad23, hits give low values 1.02 | locus YEL061C, strain CIN8 (second series), hits give low values 1 | locus YEL061C, strain CIN8, hits give low values 0.994 | locus YER015W, strain faa2, hits give low values 1 | locus YER016W, strain bim1, hits give low values 1.01 | locus YER110C, hits give low values 0.969 | locus YER111C, strain swi4, hits give low values 1 | locus YER155C, strain BEM2 (second series), hits give low values 1.02 | locus YER155C, strain BEM2, hits give low values 1 | locus YER167W, strain BCK2, hits give low values 1.02 | locus YFR010W, strain ubp6, hits give low values 1.01 | locus YGL078C, strain dbp3, hits give low values 0.997 | locus YGL086W, strain mad1, hits give low values 0.994 | locus YGL167C, strain pmr1, hits give low values 1.01 | locus YGL173C, strain kem1, hits give low values 1.01 | locus YGL227W, strain vid30, hits give low values 1.01 | locus YGL240W, strain doc1, hits give low values 1.04 | locus YGL248W, strain PDE1, hits give low values 1 | locus YGL253W, strain hxk2, hits give low values 1.02 | locus YGR135W, strain pre9, hits give low values 1.01 | locus YGR252W, strain gcn5, hits give low values 1.13 | locus YHR013C, strain ard1, hits give low values 0.995 | locus YHR027C, strain rpn1, hits give low values 1.01 | locus YHR030C, strain SLT2, hits give low values 1 and 0.992 | locus YHR079C, strain IRE1 (second series), hits give low values 0.975 | locus YHR079C, strain IRE1, hits give low values 0.992 | locus YHR094C, strain hxt1, hits give low values 0.992 | locus YHR129C, strain ARP1, hits give low values 1 | locus YHR142W, strain chs7, hits give low values 1.02 | locus YHR200W, strain rpn10, hits give low values 0.983 | locus YIL066C, strain RNR3, hits give low values 1.01 | locus YIL073C, strain SPO22, hits give low values 0.997 | locus YIL125W, strain kgd1, hits give low values 0.996 | locus YIR030C, strain dcg1, hits give low values 0.986 | locus YJL092W, strain hpr5, hits give low values 1.02 | locus YJL095W, strain BCK1 (second series), hits give low values 1.01 | locus YJL095W, strain BCK1, hits give low values 0.984 and 1 | locus YJL115W, strain asf1, hits give low values 1 | locus YJL129C, strain trk1, hits give low values 1.02 | locus YJL134W, strain LCB3, hits give low values 0.991 | locus YJL154C, strain vps35, hits give low values 1.01 | locus YJL164C, strain tpk1, hits give low values 1 | locus YJL166W, strain qcr8, hits give low values 1.02 | locus YJL168C, strain set2, hits give low values 0.98 | locus YJL187C, strain SWE1 (second series), hits give low values 0.994 | locus YJL187C, strain SWE1, hits give low values 1
active: locus YBR021W, strain FUR4, hits give low values 1.21 [resistant]
